According to the supplement of paper PMC6555819:

What follows are sequences tested on FXR:RXRa (NR concentration 270 nM, RXRa partner concentration 90 nM) (assay: PBM binding z-score (relative to random genomic background probes); higher = stronger binding; sequences stand for … in GC…GCGATTGACAGCGTAGAATGAAGG).
Summary of the method: (§1)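 Custom Agilent 4×180K protein-binding microarrays carried double-stranded probes, each with a 34-nt variable region. These regions held direct-repeat seeds, single-nucleotide variants, half-site ablations and random human genomic background sequences. Ligand-free nuclear receptor dimers were incubated on the arrays for 1 h, antibodies against each partner (one per run) detected binding, and scanned fluorescence was regression-normalized. Binding z-scores take the random background probes as reference.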

| Sequence | PBM binding z-score |
| --- | --- |
| ATTCGGAGGACAAAGGTCAGAGCTACGCCAGTGA | 4.05 |
| GGAACGAGGGCAAGTTGATGGCAGAGTTTGATGG | 0.782 |
| AGTCAAAGTTCACTAGGTCACGTAAGATTCAGCT | 6.19 |
| TCTTGTAGATCAGGAGGTTAAGAAAGCTGGCCAA | 0.046 |
| TAGCCTAGGTCAGATCGGTCCAGTATACGCTATA | 1.8 |
| ATCTCTAGGTAACCAAGTTCAGGGAATGCCGAAC | 0.126 |
| TCGAGTAGGTTAGGGGCGTTCAGAATGGCGTCGA | 0.341 |
| TCATATAGGTAAACAGGGGAAAGTCCGTAAGTTA | 1.29 |
| ACTATTAGTTGAGACGAGGGCAACCTATAGGTTG | 0.678 |
| CCTACTGGGCCATCAGGCCATTGATATCAACGTT | 0.133 |
| TCTCGGAGCACACGAAGGTCAGAGCTTTCCAGAG | 0.286 |
| ATCTCTAGGTAACCAAGTTCAATGAATGCCGAAC | 0.814 |
| TGGATGAGGTTAAAGATCAGGGAACGTGGCGTCG | 3.69 |
| CTCGAAAGGTCGGTTGAGGTGCGTATACGGATAA | 2.39 |
| ATCGAAAGGTCGAGCTGAGTATAGAGAAAGGGAA | 4.53 |
| ACAGACATGTGAGTGAAGGTAACTCAGCTGGACG | -0.28 |
| CAAACTAGGTCACGGAAGGTCAAAGTCGAATGAC | 7.44 |
| TAGCATAGGTCATTGGGCCAGTATAGTACGCATC | 6.02 |
| AGTCAAAGTTCATCTAGGTAACGTATGATATGCT | 6.72 |
| AGAATGAGGTTAAGATGAGGGAAACAGAATACAT | 2.41 |

| Sequence | PBM binding z-score |
| --- | --- |
| CCTCCAAGGTCAATGCTAGGTCAGTGAAAGCATT | 6.43 |
| TCGAGTAGGTTAGGGGCAGTCAGAATGGCGTCGA | 0.232 |
| ATCGAAAGGTCGACGAGGTGTGTATACACCGTTT | 3.98 |
| CCTACTGGGCCATTCAGAGGTCTTTGATCATATG | -0.281 |
| ATCGAAACGTCGAGGTGAGTATAGAGAAAGGGAA | -0.226 |
| CCCAGCAGGCCAGGGTCACTCAAGCATTTCGCTT | 2.03 |
| CTTCCAAGGTCAATGCTAGGTCAGTGAAAGCATT | 6.83 |
| GGTACGAGGGCATTCGAGTTGATAGCATGGCGAT | 1.45 |
| TGTCAAAGTTCAAAGGTAACGTACGTATCCACAC | 7.21 |
| GGAACGAGAGCAAAGTTGATAGCATCTGTCGACG | -0.381 |
| GCTATTAGTTGAAAGGGCAACCAAATGATTCTCG | 0.334 |
| ATATGTAGGTTACAACCGGGTCATTCAGGCTATG | 2.4 |
| TCTTGTAGATCAACAGGGGGTTAAGAAAGATCGA | 1.48 |
| CCTACTGGGCCAAAAAGCTCATTGATGCCGATAA | -0.506 |
| AGTCAAAGTTCAGGACGAGTTAACGTAAAGCACG | 3.79 |
| TGAATGAGGTTAAAGATTAGGGAACGTGGCGTCG | 2.45 |
| CAAACTAGGTCCCGAAAGGTCAAAGTCGAATGAC | 5.02 |
| CCAAGTTGGTCAGGAGGTCACACACCGGATATGA | 3.68 |
| AGTCAAAGTTCAGGACGATGTAACGTAAAGCACG | 3.6 |
| GCAACGAGGGCAAAGTTGATAGCATCTGTCGACG | 1.14 |

Each sequence was assayed on LXRa:RXRa (NR concentration 270 nM, RXRa partner concentration 90 nM) in the same assay as above.
Summary of the method: as §1

| Sequence | PBM binding z-score |
| --- | --- |
| ATTCGGAGGACAAAGGTCAGAGCTACGCCAGTGA | 4.26 |
| GGAACGAGGGCAAGTTGATGGCAGAGTTTGATGG | 0.592 |
| AGTCAAAGTTCACTAGGTCACGTAAGATTCAGCT | 6.11 |
| TCTTGTAGATCAGGAGGTTAAGAAAGCTGGCCAA | 0.738 |
| TAGCCTAGGTCAGATCGGTCCAGTATACGCTATA | 0.953 |
| ATCTCTAGGTAACCAAGTTCAGGGAATGCCGAAC | 0.821 |
| TCGAGTAGGTTAGGGGCGTTCAGAATGGCGTCGA | 0.362 |
| TCATATAGGTAAACAGGGGAAAGTCCGTAAGTTA | 1.09 |
| ACTATTAGTTGAGACGAGGGCAACCTATAGGTTG | 0.287 |
| CCTACTGGGCCATCAGGCCATTGATATCAACGTT | -0.192 |
| TCTCGGAGCACACGAAGGTCAGAGCTTTCCAGAG | 0.742 |
| ATCTCTAGGTAACCAAGTTCAATGAATGCCGAAC | 1.63 |
| TGGATGAGGTTAAAGATCAGGGAACGTGGCGTCG | 2.74 |
| CTCGAAAGGTCGGTTGAGGTGCGTATACGGATAA | 1.39 |
| ATCGAAAGGTCGAGCTGAGTATAGAGAAAGGGAA | 3.69 |
| ACAGACATGTGAGTGAAGGTAACTCAGCTGGACG | -0.449 |
| CAAACTAGGTCACGGAAGGTCAAAGTCGAATGAC | 7.64 |
| TAGCATAGGTCATTGGGCCAGTATAGTACGCATC | 5.02 |
| AGTCAAAGTTCATCTAGGTAACGTATGATATGCT | 5.89 |
| AGAATGAGGTTAAGATGAGGGAAACAGAATACAT | 2.35 |

| Sequence | PBM binding z-score |
| --- | --- |
| CCTCCAAGGTCAATGCTAGGTCAGTGAAAGCATT | 5.53 |
| TCGAGTAGGTTAGGGGCAGTCAGAATGGCGTCGA | 0.211 |
| ATCGAAAGGTCGACGAGGTGTGTATACACCGTTT | 3.28 |
| CCTACTGGGCCATTCAGAGGTCTTTGATCATATG | -0.261 |
| ATCGAAACGTCGAGGTGAGTATAGAGAAAGGGAA | -0.343 |
| CCCAGCAGGCCAGGGTCACTCAAGCATTTCGCTT | 1.48 |
| CTTCCAAGGTCAATGCTAGGTCAGTGAAAGCATT | 5.58 |
| GGTACGAGGGCATTCGAGTTGATAGCATGGCGAT | 1.69 |
| TGTCAAAGTTCAAAGGTAACGTACGTATCCACAC | 6.37 |
| GGAACGAGAGCAAAGTTGATAGCATCTGTCGACG | -0.564 |
| GCTATTAGTTGAAAGGGCAACCAAATGATTCTCG | 0.735 |
| ATATGTAGGTTACAACCGGGTCATTCAGGCTATG | 4.01 |
| TCTTGTAGATCAACAGGGGGTTAAGAAAGATCGA | 2.69 |
| CCTACTGGGCCAAAAAGCTCATTGATGCCGATAA | -0.69 |
| AGTCAAAGTTCAGGACGAGTTAACGTAAAGCACG | 3.99 |
| TGAATGAGGTTAAAGATTAGGGAACGTGGCGTCG | 2.05 |
| CAAACTAGGTCCCGAAAGGTCAAAGTCGAATGAC | 5.71 |
| CCAAGTTGGTCAGGAGGTCACACACCGGATATGA | 3.62 |
| AGTCAAAGTTCAGGACGATGTAACGTAAAGCACG | 3.59 |
| GCAACGAGGGCAAAGTTGATAGCATCTGTCGACG | 1.01 |
